Records with an inconclusive call do not appear. Where a call stands in place of a potency, no number is given. More than one record can exist for a structure, and the calls need not agree. Active and inactive are the calls of the source. Calls come from the whole dose curve.
Test: p53 small molecule agonists, cell-based qHTS assay with human liver microsomes: qHTS cell viability counter screen (AID 1963579); note: nearly all actives have a fitted effect of over 45% in size
Details: p53RE-bla HCT-116 viability, ATP luminescence, 16 h, HLM; series mostly up to 66 µM
Excerpt: National Center for Advancing Translational Sciences [NCATS]
Division of Preclinical Innovation [DPI]
U.S. Environmental Protection Agency [EPA]
National Institutes of Environmental Health Sciences [NIEHS]
National Toxicology Program [NTP]
U.S. Food and Drug Administration [FDA]
p53, a tumor suppressor protein, is activated following cellular insult, including DNA damage and other cellular stresses. The activation of p53 regulates cell fate by inducing DNA repair, cell cycle arrest, apoptosis, or cellular senescence. The activation of p53, therefore, is a good indicator of DNA damage and other cellular stresses. […] The activation of the reporter gene under culture conditions can be detected by fluorescence intensity. This cell line was used to screen the Tox21 10K compound library in the condition of presence of human liver microsomes and to identify agonists that activate the p53 signaling pathway after in vitro metabolic activation (Ooka et al., Archive of Toxicology 96:1975-1987, 2022).
Tox21 Assay Protocol Summary:
The p53RE-bla cells were dispensed at 4,000cells/3ul/well in 1536-well black-clear bottom plates. After the assay plates were incubated at 37 C, 5% CO2 incubator for 5 hours, 23 nL of compounds dissolved in DMSO, positive controls or DMSO only was transferred to the assay plate. Following compound addition, 3 uL of human liver microsomes (XenoTech, Kansas City, KS) at final concentration of 0.5 mg/mL and 1uL of B-Nicotinamide adenine dinucleotide 2'-phosphate (NADPH) at final concentration of 0.5 mg/mL were transferred to the assay plate. The plates were incubated at 37 C for 16 hours. 1 uL of LiveBLAzer detection mixture was added to each well and the plates were incubated at room temperature in the dark for 2 h. Fluorescence intensity at 460 and 530 nm emission and 405 nm excitation were measured by an Envision plate reader. For cell viability readout that measures cytotoxicity, 4 ul/well of CellTiter-Glo reagent was added into the assay plates using a Flying Reagent Dispenser. After 30 min incubation at room temperature, the luminescence intensity in the plates was measured using a ViewLux plate reader.
Potency is the fitted concentration of half-maximal effect.

| SMILES | Potency | activity change, negative = cytotoxicity |
| --- | --- | --- |
| CCCCP(CCCC)CCCC | inactive |  |
| Cc1c(COC(=O)[C@@H]2[C@H](/C=C(\Cl)C(F)(F)F)C2(C)C)cccc1-c1ccccc1 | inactive |  |
| Nc1c(Br)cc(Br)c2c1C(=O)c1ccccc1C2=O |  | 2.22% [at 13.5 µM] (inactive) |
| Brc1cccc(-c2ccccc2)c1 | inactive |  |
| ClC1=C(Cl)[C@]2(Cl)[C@H]3[C@H]([C@@H]4C=C[C@H]3C4)[C@@]1(Cl)C2(Cl)Cl | inactive |  |
| N#CNC#N | inactive |  |
| COc1ccc(C=O)cc1O | inactive |  |
| COc1ccc2c(c1OC)C(=O)O[C@H]2[C@@H]1c2cc3c(cc2CCN1C)OCO3 | inactive |  |
| c1ccc(Nc2ccc(Nc3ccccc3)cc2)cc1 | inactive |  |
| CCC(Cl)CCl (stereo not given) | inactive |  |
| CN(C)CCc1c[nH]c2ccc(O)cc12 | inactive |  |
| CCOP(=O)(O)C(N)=O | inactive |  |
| N[C@@H]1C[C@H]1c1ccccc1 | inactive |  |
| O=C(CCl)Nc1ccccc1 | inactive |  |
| CC1=C(C(=O)Nc2ccccc2)S(=O)(=O)CCO1 | inactive |  |
| ClC(Cl)C(Cl)(Cl)Cl | inactive |  |
| CC(C)(C)C(=O)C(Oc1ccc(Cl)cc1)n1cncn1 (stereo not given) | inactive |  |
| COc1cc(CC#N)cc(OC)c1OC | inactive |  |
| Cc1ncsc1CCCl | inactive |  |
| CCCN | inactive |  |

| SMILES | Potency | activity change, negative = cytotoxicity |
| --- | --- | --- |
| CN(N=O)c1ccc([N+](=O)[O-])cc1 | inactive |  |
| CCOC(=O)C(Cl)Cc1cc(-n2nc(C)n(C(F)F)c2=O)c(F)cc1Cl (stereo not given) | inactive |  |
| CN(C)[C@@H]1C(=O)C(C(N)=O)=C(O)[C@@]2(O)C(=O)C3=C(O)c4c(O)ccc(Cl)c4[C@@](C)(O)[C@H]3C[C@@H]12 | inactive |  |
| CC(C)[C@@H](Nc1ccc(C(F)(F)F)cc1Cl)C(=O)OC(C#N)c1cccc(Oc2ccccc2)c1 (stereo not given in full) | inactive |  |
| CC(C)(c1ccccc1)c1ccc(O)cc1 | 45.4 µM (active) and inactive |  |
| CC(C)CC(N(C)C)C1(c2ccc(Cl)cc2)CCC1 (stereo not given) | inactive |  |
| ClCCCCCCCl | inactive |  |
| O=S(=O)(NS(=O)(=O)C(F)(F)F)C(F)(F)F | inactive |  |
| CC1CCCC1 | inactive |  |
| O=S(=O)(O)F | inactive |  |
| O=[N+]([O-])c1cccc(CCl)c1 | inactive |  |
| Cc1cc(C)cc(OP(=O)(Oc2cc(C)cc(C)c2)Oc2cc(C)cc(C)c2)c1 | inactive |  |
| CC(=O)[O-].CC(=O)[O-].[Hg+2] | 3.63 µM (active) |  |
| C=CCOC(=O)c1ccccc1N | inactive |  |
| NC1=NC(=O)C(c2ccccc2)O1 (stereo not given) | inactive |  |
| CCOC(C(=O)OCCN(C)C)(c1ccccc1)c1ccccc1 | inactive |  |
| c1ccccc1 | inactive |  |
| CCc1ccc(C2CCNCC2)cc1 | inactive |  |
| N#CCCl | inactive |  |
| CC[C@@H](CO)NC(=O)[C@@H]1C=C2c3cccc4[nH]cc(c34)C[C@H]2N(C)C1 | inactive |  |

From PubChem BioAssay (Tox21)
